The text below walks through data of PubChem BioAssay (NCATS).

Structures are written as SMILES. Results filed as inconclusive are left out. Entries that show only a call come without a potency. Active and inactive are the calls of the source. Calls come from the whole dose curve; as a rule, active = well fitted inhibition curve with a large enough effect; inconclusive = small, poorly fitted or top-dose-only effect; inactive = flat fitted curve, though single readings scatter.
Potency is the fitted concentration of half-maximal effect.

Chain of Phospholipid hydroperoxide glutathione peroxidase GPX4 (Homo sapiens) (P36969 whole entry, looked up): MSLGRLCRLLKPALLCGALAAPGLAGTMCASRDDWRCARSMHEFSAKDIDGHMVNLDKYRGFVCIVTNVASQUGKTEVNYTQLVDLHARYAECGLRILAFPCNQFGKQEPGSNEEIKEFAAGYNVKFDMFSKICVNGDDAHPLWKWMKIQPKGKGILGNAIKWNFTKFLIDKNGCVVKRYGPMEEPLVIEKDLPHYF

This experiment addresses Phospholipid hydroperoxide glutathione peroxidase GPX4 (Homo sapiens) (UniProt P36969). Briefly: Primary qHTS Assay for Inhibitors of Recombinant Selenoprotein Glutathione Peroxidase 4 (GPX4) (AID 1845192). Note: nearly all actives have a fitted effect of over 65% in size. The conditions noted are these: recombinant GPX4, GR-coupled NADPH fluorescence, 15 min; series mostly up to 50 µM. An excerpt:
Assay Provider: Elias S.J. Arner MD PhD.
Department of Medical Biochemistry and Biophysics
Karolinska Institutet, Solna, Stockholm, Sweden
Selenoprotein glutathione peroxidases (GPX), like the ubiquitously expressed GPX1 and the ferroptosis modulator GPX4, enact their antioxidant activities by reducing hydroperoxides using glutathione. […] GPX1 and GPX4 inhibitors have thus shown promise as anti-cancer agents. Existing inhibitors are often promiscuous, or modulate GPX activity only indirectly, so novel direct inhibitors identified through screening against GPX1 and GPX4 could be valuable. Here, we developed optimized glutathione reductase (GR)-coupled GPX assays for the biochemical high-throughput screen (HTS) of almost 12,000 compounds with known mechanisms of action. Initial hits were triaged using a GR counter-screen, assessed for isoform specificity using a separate GPX2 assay, and were assessed for general selenocysteine-targeting activity using a thioredoxin reductase (TXNRD1) assay. With this suite of assays, we identified novel GPX1/GPX2- and GPX4-specific inhibitors and can here present a validated pipeline for future discovery research for selenoprotein-targeting agents.
SEQUENCE No. (e.g., 1, 2, 3, etc.); […] (e.g., Cells, Incubation, Reagent, etc.); VALUE; DESCRIPTION.
1; Reagent 1; 3 uL; 333.33 nM GPx4 enzyme or no enzyme control in 1536-well, black, solid Greiner assay plate.
2; Compound; 25 nL; Kalypsis pin tool (Wako USA) equipped with a 1536-well pin head.
3; Incubation; 30 min; room temperature.
4; Reagent 2; 1 uL; 500 nM GR, 5 mM GSH, 2.5 mM NADPH solution
5; Reagent 3; 1 uL; 2.5 mM CHP in 50% EtOH.
6; Detection; Fluorescence; ViewLux microplate reader, excitation 340 nm and emission 450 nm.
7; Incubation; 15 min; room temperature.
8; Detection; Fluorescence; ViewLux microplate reader, excitation 340 nm and emission 450 nm.
NOTES (numbers refer to Sequence numbers above)
1. 3 µL of 333.33 nM GPX4 and 0.016% BSA in assay buffer (50 mM Tris-HCl, 2 mM EDTA (pH 7.5), 150 mM NaCl) was added to columns 3-48 of 1536-well plates using a BioRAPTR Flying Reagent Dispenser (Let's Go Robotics (LGR), Carlsbad, CA). A no-enzyme control (0.01% BSA in TES assay buffer) was added to columns 1-2.
2. 25 nL, library and DMSO controls were added to each well with a pin tool (Kalypsys).
3. The assay plates were incubated for 30 minutes at room temperature.
4. 1 µL of master mix (500 nM glutathione reductase (GR), 5 mM reduced glutathione (GSH), 2.5 mM NADPH in assay buffer) was added.
5. 1 µL of cumene hydroperoxide (CHP) ([2.5 mM] in 50% EtOH) was then added within 5 minutes to initiate the reaction. Final concentrations were: 200 nM GPX4, 1 mM GSH, 0.5 mM CHP, 0.5 mM NADPH, 100 nM GR, 0.01% BSA.
6. Initial fluorescence readout (t=0) at 340/450 nm was measured using a ViewLux multimodal detector (PerkinElmer, Waltham, MA).
8. Endpoint fluorescence readout (t=15) at 340/450 nm was measured 15 min after room temperature incubation.
Background: Quantitative high-throughput screening tests each substance at several concentrations.
Regarding `COc1cc2cc(c1Cl)N(C)C(=O)C[C@H](OC(=O)C(C)C)[C@]1(C)O[C@@H]1[C@H](C)[C@@H]1C[C@@](O)(NC(=O)O1)[C@H](OC)/C=C/C=C(\C)C2`, the Potency entry is “inactive”.

`O=C(CBr)N1CC([N+](=O)[O-])([N+](=O)[O-])C1`: the Potency entry was “inactive”.

As for `CN1CCC2=C(C1)C(c1ccccc1)c1ccccc12` (stereo not given), the Potency entry was “inactive”.

Consider `CCCCCCCCCCC(=O)O[C@H]1CC[C@H]2[C@@H]3CCC4=CC(=O)CC[C@]4(C)[C@H]3CC[C@]12C`, for which the Potency entry is “inactive”.

For `CC(C)OC(=O)[C@H](C)N[P@](=O)(CO[C@H](C)Cn1cnc2c(N)ncnc21)Oc1ccccc1`, the Potency entry was “inactive”.

Consider `O=C(O)CNC(=O)C1C(=O)N(C2CCCCC2)C(=O)N(C2CCCCC2)C1=O`, for which the Potency entry is “inactive”.

Take `CC(COc1ccc(Oc2ccccc2)cc1)Oc1ccccn1` (stereo not given): the Potency entry is “inactive”.

`CC(=O)O[C@@]12CO[C@@H]1C[C@H](O)[C@@]1(C)C(=O)[C@H](O)C3=C(C)[C@@H](O)C[C@@](O)([C@@H](OC(=O)c4ccccc4)[C@H]21)C3(C)C`: the Potency entry is “inactive”.

With `CCN(C)C(C)C(O)c1ccccc1` (stereo not given), the Potency entry was “inactive”.

`Cn1c(CCCCCCC(=O)NO)nc2cc(N(CCCl)CCCl)ccc21`: the Potency entry is “inactive”.

Take `CCC[C@@H]1CC(=O)N([C@@H](CC)C(N)=O)C1`: the Potency result is “inactive”.

Take `CC(=O)OC1C[C@H](O[C@@H]2C(O)C[C@H](O[C@@H]3C(O)C[C@@H](OC4CC[C@]5(C)C(CCC6C5CC(O)[C@@]5(C)C(C7=CC(=O)OC7)CC[C@@]65O)C4)OC3C)OC2C)O[C@H](C)[C@H]1O[C@H]1OC(CO)C(O)C(O)C1O` (stereo not given in full): the Potency entry was “inactive”.

Turning to `CCC(=O)O[C@H]1CC[C@H]2[C@@H]3CC[C@H]4CC(=O)[C@H](C)C[C@]4(C)[C@H]3CC[C@]12C`, the Potency entry was “inactive”.

Regarding `N#CC(O[C@@H]1O[C@H](CO[C@@H]2O[C@H](CO)[C@@H](O)[C@H](O)[C@H]2O)[C@@H](O)[C@H](O)[C@H]1O)c1ccccc1` (stereo not given in full), the Potency result is “inactive”.

As for `CC(Cc1ccc2c(c1)OCO2)NCC(O)c1ccc(O)c(O)c1` (stereo not given), the Potency is 15.8 µM (active).

As for `CNC(C)C(O)c1ccccc1` (stereo not given), the Potency entry was “inactive”.

With `C=C/C=C/CC1=C(C)[C@H](OC(=O)[C@H]2[C@H](/C=C(\C)C(=O)OC)C2(C)C)CC1=O`, the Potency result is “inactive”.

For the compound `COc1cc(C)[nH]c(=O)c1CNC(=O)c1c(C)n([C@H](C)C2CCN(CC(F)(F)F)CC2)c2ccccc12`, the Potency entry is “inactive”.

As to `C[N+]1(CC2CC2)CC[C@]23c4c5ccc(O)c4O[C@H]2C(=O)CC[C@@]3(O)[C@H]1C5` (stereo not given in full), the Potency entry is “inactive”.

`COC(=O)[C@]12CCC(C)(C)C[C@H]1[C@H]1C(=O)C=C3[C@@]4(C)C=C(C#N)C(=O)C(C)(C)[C@@H]4CC[C@@]3(C)[C@]1(C)CC2`: the Potency result is “inactive”.

Turning to `COC[C@H]1OC(=O)c2coc3c2[C@@]1(C)C1=C(C3=O)[C@@H]2CC[C@H](O)[C@@]2(C)C[C@H]1OC(C)=O`, the Potency entry was “inactive”.

For the compound `C[C@@H]1CC[C@@]2(OC1)O[C@H]1C[C@H]3[C@@H]4CC=C5C[C@@H](O[C@@H]6O[C@H](CO)[C@@H](O[C@@H]7O[C@@H](C)[C@H](O)[C@@H](O)[C@H]7O)[C@H](O)[C@H]6O[C@@H]6O[C@@H](C)[C@H](O)[C@@H](O)[C@H]6O)CC[C@]5(C)[C@H]4CC[C@]3(C)[C@H]1[C@@H]2C`, the Potency result was “inactive”.

As for `CCCCCCC(C)(C)c1cc(O)c2c(c1)OC(C)(C)C1CC=C(CO)C[C@H]21` (stereo not given in full), the Potency entry is “inactive”.

Consider `CCCCOc1ccc(C[N+]2(C)C3CCC2CC(OC(=O)[C@H](CO)c2ccccc2)C3)cc1` (stereo not given in full), for which the Potency result was “inactive”.

Consider `c1ccc(CCNCc2ccccc2)cc1`, for which the Potency entry is “inactive”.

Regarding `CC(C)(O)/C=C\C(=O)[C@](C)(O)[C@H]1[C@H](O)C[C@]2(C)[C@@H]3CC=C4[C@@H](C=C(O)C(=O)C4(C)C)[C@]3(C)C(=O)C[C@@]12C`, the Potency result was “inactive”.

`Cc1[nH]ncc1-c1cc2nc([C@@H]3CC4CCN3CC4)[nH]c(=O)c2s1`: the Potency result is “inactive”.

For the compound `Fc1cccc(Br)c1NC1=NCCN1`, the Potency result was “inactive”.

On to `COC12C(COC(N)=O)C3=C(C(=O)C(C)=C(N)C3=O)N1CC1C2N1C` (stereo not given), for which the Potency result was “inactive”.

For `COC(=O)[C@@]12OC[C@]34[C@H]([C@@H](O)[C@@H]1O)[C@@]1(C)CC(=O)C(O)=C(C)[C@@H]1C[C@H]3OC(=O)[C@H](OC(=O)/C=C(\C)C(C)C)[C@@H]24`, the Potency result was “inactive”.

`CCN1C[C@@]2(COC)C3[C@@H](OC)C4[C@@H]1[C@@]3(C1C[C@]3(O)[C@H](OC(=O)c5ccccc5)C1[C@]4(OC(C)=O)[C@@H](O)[C@@H]3OC)[C@@H](OC)C[C@H]2O` (stereo not given in full): the Potency entry is “inactive”.

`CC1(C)[C@H](C=C(Cl)Cl)[C@@H]1C(=O)OCc1c(F)c(F)cc(F)c1F`: the Potency result is “inactive”.

For the compound `CC[N+]1(C)C2CC(OC(=O)[C@H](CO)c3ccccc3)CC1[C@@H]1O[C@H]21` (stereo not given in full), the Potency entry was “inactive”.

Take `CN(C(=O)/C=C/c1ccoc1)[C@@H]1CC[C@@]2(O)[C@H]3Cc4ccc(O)c5c4[C@@]2(CCN3CC2CC2)[C@H]1O5`: the Potency result is “inactive”.

As to `CC(C)N[C@@H]1CCn2c(=O)[nH]c3cccc(c32)[C@H]1O`, the Potency entry was “inactive”.

Take `CC(C)(NC(=O)O[C@@H]1CN2CCC1CC2)c1csc(-c2ccc(F)cc2)n1`: the Potency result is “inactive”.

In the case of `O=c1ccc2cc(O[C@@H]3O[C@H](CO)[C@H](O)[C@H](O)[C@H]3O)c(O)cc2o1`, the Potency was 25.5 µM (active).

Take `CO/C1=C/C(C)=C\[C@@H](C)[C@@H](O)[C@@H](C)C/C(C)=C\C=C/[C@H](OC)[C@@H]([C@@H](C)[C@@H](O)[C@H](C)[C@@]2(O)C[C@@H](O)[C@H](C)[C@@H](C(C)C)O2)OC1=O`: the Potency entry is “inactive”.

In the case of `C[C@@H](C1CC[C@@]2(O)C3=CC(=O)[C@@H]4C[C@@H](O)[C@@H](O)C[C@]4(C)[C@H]3CC[C@]12C)[C@H](O)CCC(C)(C)O` (stereo not given in full), the Potency result was “inactive”.

In the case of `C/C1=C/C[C@@H](/C(C)=C/c2csc(C)n2)OC(=O)C[C@H](O)C(C)(C)C(=O)[C@H](C)[C@@H](O)[C@@H](C)CCC1`, the Potency entry was “inactive”.
